# Screens: PubChem, Broad Institute
# IDE exosite inh = exo-site inhibitors of human IDE, primary screen, biochemical, fluorescence anisotropy, probe displacement; AID 1259349, 2017; purified IDE, FL-6b probe fluorescence polarization; active compounds read low; z-score at 20 µM; Insulin-degrading enzyme (Homo sapiens), P14735; actives 6.3% (n = 17,000);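 active = z-score of -3 or lower, meaning strong loss of probe binding signal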;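 also: His-tagged human IDE residues 42-1019 made in E. coli with 30 nM FL-6b probe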
# The depositor's hits bear a star. Many of the other results were omitted from the sample, so hits are more common in it than they were.
SMILES,IDE exosite inh
COc1ccc2c3c(n(C)c2c1)[C@H](CO)N(C(C)=O)CC31CCN(Cc2ccccc2OC)CC1,-0.41
O=C(Nc1cc(F)ccc1F)N1CC(=O)N2[C@H](CO)[C@H](c3ccc(-c4cccnc4)cc3)[C@H]2C1,-4.5*
COc1cccc(-c2ccc([C@H]3[C@H]4CN(S(=O)(=O)c5cn(C)cn5)CCCCN4[C@H]3CO)cc2)c1,-0.71
COc1ccc(NC(=O)N2CC(=O)N3[C@@H](CO)[C@H](c4ccc(C#CCC5CCCC5)cc4)[C@@H]3C2)cc1,4.3
COCC#Cc1ccc([C@@H]2[C@@H](CO)N3CCCCN(C(=O)NC4CCCC4)C[C@@H]23)cc1,-1
O=C(CC(F)(F)F)N1C[C@@H]2[C@H](c3ccccc31)[C@H](CO)N2CC1CCOCC1,-0.45
COc1ccc2c3c(n(C)c2c1)[C@@H](CO)N(C(=O)Nc1ccc(F)cc1)CC31CN(C(=O)CN2CCOCC2)C1,0.064
COc1cccc(C#Cc2ccc([C@H]3[C@@H](CO)N4C(=O)CN(C(=O)Cc5ccccc5)C[C@H]34)cc2)c1,-4.6*
COc1cccc(C#Cc2ccc([C@@H]3[C@@H](CO)N4C(=O)CN(C(=O)c5ccncc5)C[C@@H]34)cc2)c1,-3.2*
Cc1cccc(-c2ccc([C@@H]3[C@H](CO)N4C(=O)CN(C(=O)c5cccnc5)C[C@@H]34)cc2)c1,-6.3*
O=C(NC1CCCC1)N1CC(=O)N2[C@H](CO)[C@H](c3ccc(C4=CCCCC4)cc3)[C@@H]2C1,-2
OC[C@@H]1[C@@H](c2ccc(-c3ccccc3)cc2)[C@@H]2CN(CCC(F)(F)F)CCCCN12,0.77
N#C[C@H]1[C@H](c2ccccc2)[C@@H](CO)N1C(=O)CN1CCOCC1,4.7
CCC(=O)N1CCCCN2[C@H](CO)[C@H](c3ccc(C#Cc4ccccc4)cc3)[C@H]2C1,-4.7*
O=C(N[C@H]1C=C[C@@H](CC(=O)N2CCC(Cc3ccccc3)CC2)O[C@@H]1CO)c1cnccn1,-0.65
Cc1ccc(S(=O)(=O)N[C@H]2CC[C@H](CC(=O)NCc3ccncn3)O[C@H]2CO)cc1,0.87
CCCNC(=O)N1C[C@H]2[C@@H](c3ccccc31)[C@@H](CO)N2Cc1cccc(OC)c1,1.8
COc1cccc(-c2ccc([C@@H]3[C@@H](CO)N4C(=O)CN(C(=O)C5CC5)C[C@@H]34)cc2)c1,-15*
COc1cccc(CN2CCCCN3[C@H](CO)[C@H](c4ccc(-c5cccc(C#N)c5)cc4)[C@@H]3C2)c1,0.95
CC(C)[C@H]1C(=O)N[C@@H](c2cccc(Cl)c2)CC=CC[C@H](C)Oc2ccccc2C(=O)N1C (mixture of isomers),-0.43
O=C(NC1CCCCC1)N1CC(=O)N2[C@H](C1)[C@@H](c1ccc(-c3ccccc3)cc1)[C@@H]2CO,-9.1*
O=C(c1cnccn1)N1CC(=O)N2[C@H](C1)[C@H](c1ccc(-c3ccccc3)cc1)[C@@H]2CO,0.43
CO[C@H]1CN(C)C(=O)c2cc(NC(=O)c3ccc(Oc4ccccc4)cc3)ccc2OC[C@@H](C)NC[C@@H]1C,-13*
O=C(Cc1ccccn1)N1CC(=O)N2[C@H](C1)[C@H](c1ccc(-c3ccccc3)cc1)[C@@H]2CO,-1.5
COc1ccccc1-c1ccccc1[C@H]1[C@H](C#N)N(C(=O)C2CCC2)[C@H]1CO,-0.85
SMILES,IDE exosite inh
COCCN(C[C@@H]1N[C@@H](CO)[C@@H]1c1ccc(-c2ccc(F)cc2)cc1)C(C)=O,5.7
O=C(C1CCC1)N1CC(=O)N2[C@H](CO)[C@@H](c3ccc(Br)cc3)[C@H]2C1,-0.54
COc1ccc(C[C@H]2CCn3nncc3COC[C@@H](CC(C)C)NC2=O)cc1,-0.5
C[C@@H]1CN([C@H](C)CO)C(=O)CCCn2nncc2CO[C@@H]1CN(C)Cc1ccccc1C(=O)O,-0.032
CCCNC(=O)N1[C@H](CO)[C@H](c2ccc(C3=CCCC3)cc2)[C@H]1CNC(=O)CC,3.7
CCS(=O)(=O)N1CCCCN2[C@H](CO)[C@@H](c3ccc(C#Cc4ccccn4)cc3)[C@@H]2C1,-0.47
O=C(Nc1ccccc1F)N1CCCCN2[C@H](CO)[C@@H](c3ccc(C#Cc4cccnc4)cc3)[C@@H]2C1,-1.8
COc1ccccc1NC(=O)N1CC(=O)N2[C@H](CO)[C@@H](c3ccc(-c4ccccc4)cc3)[C@H]2C1,-0.5
OC[C@@H]1[C@@H](c2ccc(C#Cc3ccccc3)cc2)[C@H]2CN(Cc3cncnc3)CCCCN12,0.19
N#C[C@H]1[C@H](c2ccc(-c3ccccc3F)cc2)[C@@H](CO)N1C(=O)C1CC1,-4.5*
CC(=O)N1[C@H](CO)[C@H](c2ccccc2)[C@@H]1CN(C)S(=O)(=O)c1ccccc1,-2.8
COCC#Cc1ccc([C@@H]2[C@H](CO)N3C(=O)CN(C(=O)c4cccnc4)C[C@@H]23)cc1,2
O=C(C1CCCC1)N1CC2(C1)[C@@H](c1ccccc1)[C@H](CO)N2Cc1ccc(Cl)cc1,-0.65
COc1ccc(NC(=O)N2C[C@@H]3[C@H](c4ccccc42)[C@H](CO)N3Cc2ccccn2)cc1,0.22
Cn1cnc(S(=O)(=O)N2CCCCN3[C@@H](CO)[C@@H](c4ccc(-c5ccc(F)cc5)cc4)[C@@H]3C2)c1,-2.1
Cc1ccccc1S(=O)(=O)N1CCCCN2[C@H](CO)[C@H](c3ccc(-c4cccnc4)cc3)[C@@H]2C1,0.85
CCCNC(=O)[C@@H]1[C@@H](CO)[C@@H]2Cn3c(ccc(C4=CCCC4)c3=O)[C@@H]2N1C(=O)c1cnccn1,0.31
COc1cccc(-c2ccc([C@@H]3[C@@H](CO)N4C(=O)CN(C(=O)C5CCOCC5)C[C@H]34)cc2)c1,-2.4
O=C(C[C@H]1CC[C@@H](NS(=O)(=O)c2ccccc2F)[C@H](CO)O1)NCCCN1CCOCC1,0.82
COc1ccccc1-c1ccc([C@@H]2[C@@H](CO)N3CCCCN(Cc4ccncc4)C[C@H]23)cc1,-4.2*
Cc1cccc(-c2ccc([C@@H]3[C@H](CO)N4CCCCN(C(=O)c5cccnc5)C[C@@H]34)cc2)c1,-1.4
Cn1cnc(S(=O)(=O)N[C@H]2CC[C@@H](CC(=O)NCC3CCCCC3)O[C@H]2CO)c1,1.1
Cc1ccccc1S(=O)(=O)N1CC(=O)N2[C@H](CO)[C@H](c3ccc(C#CCC(C)C)cc3)[C@H]2C1,1.2
N#C[C@@H]1[C@H](c2ccccc2C2=CCCC2)[C@H](CO)N1C(=O)Cc1ccncc1,0.41
CC(=O)N1CCCCN2[C@H](C1)[C@H](c1ccc(-c3ccccc3)cc1)[C@@H]2CO,0.47
SMILES,IDE exosite inh
Cc1noc(C)c1NC(=O)Nc1ccc2c(c1)C(=O)N([C@@H](C)CO)C[C@@H](C)[C@H](CN(C)Cc1ccc3c(c1)OCO3)OCCCC[C@H](C)O2,1.6
COc1ccc(NC(=O)N2CC(=O)N3[C@@H](CO)[C@H](c4ccc(C5=CCCC5)cc4)[C@@H]3C2)cc1,-0.8
COc1cccc(-c2ccc3c(c2)[C@@H]2[C@@H](CCN2S(=O)(=O)c2ccccc2F)[C@H](CO)N3)c1,0.41
COc1cccc(C#Cc2ccc([C@@H]3[C@@H](CO)N4C(=O)CN(C(=O)c5ccccc5)C[C@H]34)cc2)c1,0.1
O=C(C1CCOCC1)N1CC(=O)N2[C@H](C1)[C@@H](c1ccc(/C=C/c3ccccc3)cc1)[C@@H]2CO,-7.6*
C[C@H]1CN([C@@H](C)CO)C(=O)CCCn2nncc2CO[C@@H]1CN(C)C(=O)CCC(F)(F)F,-0.45
Cc1cccc(-c2ccc([C@@H]3[C@@H](CO)N4CCCCN(C(=O)NC(C)C)C[C@H]34)cc2)c1,-7.2*
